Compounds with a hit are over-represented: about 1.1% of the library has one in this group of screens.
CCHFV vOTU inh: CCHFV vOTU protease inhibition | Pep-AMC fluorescence | inhibition, % at 11.5 µM | 370,000 compounds, 0.55% hits | AID 651958; in the data active = inhibition above about 30%; also: 0% = vehicle wells with enzyme and 100% = no enzyme wells
BH1578 lux ind: quorum light induction in luxS cqsA deficient V. cholerae | V. cholerae BH1578 lux reporter, luminescence, 6 h | activation, % at 18.7 µM | 350,000 compounds, 0.16% hits | AID 588436; in the data active = activation mostly above about 9.7%, no sharp cut-off; inconclusive = no clear call, values can overlap the other calls; inactive = mostly below about 3.7%
Yp Topo-I inh: blocks Yersinia pestis topoisomerase I activity; activity, % at 10 µM; Y. pestis Topo-I cleavage product accumulation, plate reader; 360,000 compounds, 0.064% hits; in the data active = activity above about 50%, passing the limit was not always enough; inconclusive = no clear call, values can overlap the other calls
PrPC TRFRET: inhibitors of human cell surface prion protein PrPC | AID 720596 | inhibition, % at 13.8 µM | P04156 | 370,000 compounds, 0.43% hits | TR-FRET read-out; in the data active = inhibition above about 24%; also: 0% = median of the test wells and 100% = reference compound wells
PrPC TRFRET cf: cell surface PrPC inhibition, TR-FRET confirmation | shares compounds with PrPC TRFRET | cell surface PrPC level | inhibition, % at 13.8 µM | 1,500 compounds, 65% hits; in the data active = inhibition above about 25%
LD9 cytotox: LD9 cell cytotoxicity, PrPc inhibitor counter-screen. shares compounds with PrPC TRFRET. LD9 cells cytotoxicity, luminescence viability. inhibition, % at 13.8 µM. 1,500 compounds, 29% hits. AID 743201; in the data active = inhibition above about 9.5%
Numbers without * were called inactive; i = inactive; ? = inconclusive; · = no result shown.

SMILES	CCHFV vOTU inh	BH1578 lux ind	Yp Topo-I inh	PrPC TRFRET	PrPC TRFRET cf	LD9 cytotox
O=C(O)c1cc(-c2cccs2)nc2ccc(Br)cc12	1	-1	9	40*	78*	-5
Cc1cc(NC2CCCCC2)nc2ccccc12	11	0	3	26*	17	4
COc1cccc(C(NC(C)=O)c2ccc3cccnc3c2O)c1 (stereo not drawn)	-1	2	-1	41*	33*	44*
O=C(NCc1ccc(Cl)cc1)NCC(F)(F)F	1	1	-5	7	·	·
O=C(O)c1cc(-c2cccnc2)nc2ccc(Br)cc12	-12	0	-9	45*	61*	-6
CCn1c(Cc2ccccc2)nnc1SC(C)C(=O)NC1CC1 (stereo not drawn)	-7	i	5	-4	·	·
N#CC(C(=O)C12CC3CC(CC(C3)C1)C2)c1nc2ccccc2[nH]1 (stereo not drawn)	20	12	8	35*	24	0
CSc1ccccc1OCc1cc(C(=O)N(C)Cc2ccc3nsnc3c2)no1	-5	-2	50	4	·	·
Cc1cc(NC(=O)CSc2nc(C(C)C)nc3ccccc23)no1	1	3	8	118*	124*	-14
CCCCCCn1c(=O)n2n(c1=O)C[C@]1(OC(=O)Nc3cccs3)CN(S(=O)(=O)c3ccc(C)cc3)C[C@]1(O)C2	-7	i	2	25*	5	0
S=c1[nH]nc(-c2cccc(Br)c2)o1	-9	1	4	25*	36*	-3
Cc1ccc(OCc2cc(C(=O)NCc3cn4ccccc4n3)no2)cc1C	9	1	25	43*	39*	-5
COc1ccc(CCN2C(=O)CC(NNC(=O)c3cccc(O)c3)C2=O)cc1 (stereo not drawn)	0	-3	-4	-1	·	·
CC(=O)N=c1sc2nc3ccccc3nc2n1N(C(C)=O)C(C)=O	10	i	3	28*	37*	3
CCCCOn1c(C)c(C(=O)OCC)c2c3nonc3ccc21	9	i	-6	-2	·	·
C=C(C)CSc1nc(N)c(C#N)c(-c2ccc(C)cc2)c1C#N	-4	-2	15	10	·	·
COc1ccc(C(C)=O)cc1Cn1c(C)c(C(=O)NCc2cccc(C(F)(F)F)c2)sc1=O	5	i	0	0	·	·
O=C(CNC(=O)OCc1ccccc1)OC(c1ccccc1)c1ccccc1	3	i	?	-6	·	·
Cc1cccc(C(O)c2ncc(-c3ccc(C(F)(F)F)cc3)[nH]2)c1C (stereo not drawn)	12	0	-6	26*	18	0
COc1ccc2[nH]c(C(=O)NCc3ccccc3)cc2c1	-10	0	-10	6	·	·
COc1ccc(-c2nc3c(C)cc(Br)cn3c2Cc2cccc(Cl)c2)cc1OC	6	·	·	26*	62*	-5
COc1cc2nc(C3CCC3)n(NC(=O)c3ccco3)c(=O)c2cc1OC	-3	i	-12	41*	37*	-5
CCOC(=O)[C@]12CCCC=C1N(Cc1ccc(Cl)cc1Cl)C(=O)[C@H](CC(=O)NCc1ccc(C)o1)C2	18	·	·	8	·	·
CCOC(=O)Cc1csc(NC(=O)c2cc(C)c(C)s2)n1	14	-3	-6	22	·	·
COCCNc1nc(Oc2cccc(NC(C)=O)c2)c2sc(-c3ccccc3)cc2n1	-10	0	4	-6	·	·
SMILES	CCHFV vOTU inh	BH1578 lux ind	Yp Topo-I inh	PrPC TRFRET	PrPC TRFRET cf	LD9 cytotox
COC(=O)c1ccccc1NC1=C/C(=N\S(=O)(=O)c2ccc(C(=O)O)cc2)c2ccccc2C1=O	·	0	-2	·	·	·
CCc1cccc(C)c1NC(=O)CCCSc1nc2ccccc2s1	12	i	-4	9	·	·
CCOc1ccc(-n2c(-c3ccccc3)c[n+]3c2CCCCC3)cc1	-2	-1	9	22	·	·
O=C(Nc1cc(S(=O)(=O)N2CCCCC2)ccc1Cl)c1ccccc1NS(=O)(=O)c1ccc(F)cc1	14	i	-4	25*	33*	25*
COc1ccc(-c2sc3ccc(OC)cc3c2-c2ccc(O)cc2)cc1	10	i	-2	2	·	·
COc1cc(NC(=O)c2ccccc2Cl)c2ncccc2c1	0	-1	3	-5	·	·
C[C@@H]1CCCCO[C@H](CN(C)Cc2ccc(C(F)(F)F)cc2)[C@H](C)CN([C@@H](C)CO)C(=O)c2cc(NC(=O)Cc3ccccc3)ccc2O1	27	i	20	1	·	·
COC(=O)CSc1nc(-c2ccccc2)nc2ccc(F)cc12	5	-1	0	49*	107*	-4
COc1ccc(N(C)S(=O)(=O)c2cccc(C(=O)NC3CCCCC3C)c2)cc1 (stereo not drawn)	1	0	25	26*	12	-4
CCOc1ccc(N2CC(C(=O)Nc3ccc(S(=O)(=O)Nc4ncccn4)cc3)CC2=O)cc1 (stereo not drawn)	14	3	-4	7	·	·
O=C(O)c1[nH]c2ccccc2c1C(c1ccccc1)c1c(C(=O)O)[nH]c2ccccc12	18	-2	-1	12	·	·
Cc1ccnc(NC(=O)Cc2ccc(-c3ccccc3)cc2)c1	6	-2	13	35*	41*	8
COC(=O)C1=C(C(=O)OC)[C@@]2([C@@H](Cc3ccc(C)cc3)Nc3ccccc3)C=C[C@@H]1O2	·	·	·	67*	14	98*
N#Cc1c(-c2ccccc2)nc(SCC(=O)NC2CCCCC2)[nH]c1=O	7	i	6	36*	39*	-10
COc1ccc(C(=O)Nc2nnc(Cc3cccs3)s2)cc1OC	10	i	0	65*	36*	-1
Nc1cc2[nH]c(=O)c3ccccc3c2cc1Br	-7	·	12	6	·	·
Cc1cccc(Nc2ncnc3ccc(Br)cc23)c1	11	0	2	26*	31*	-1
N#CC1c2ccccc2-n2nncc2CN1Cc1cc(Cl)cc(Cl)c1 (stereo not drawn)	8	i	-1	68*	91*	98*
COc1cc(NS(=O)(=O)c2ccc(C)cc2)c2ncccc2c1	-4	i	20	51*	51*	69*
O=C(CC1SC(=O)NC1=O)Nc1ccc(Cl)cc1 (stereo not drawn)	1	4	3	6	·	·
CCC(C)n1ncn(-c2ccc(N3CCN(c4ccc(O)cc4)CC3)cc2)c1=O (stereo not drawn)	-11	0	-2	25*	30*	-8
Cc1cc(-c2csc(NC(=O)c3ccccc3C(F)(F)F)n2)c(C)n1Cc1ccccc1	12	0	-3	0	·	·
Fc1cc(F)cc(-c2oncc2-c2nnnn2-c2ccccc2)c1	-9	-1	-7	-2	·	·
CCOC(=O)N1CCN(S(=O)(=O)c2ccc(C(=O)NNc3nc4c(C)cc(C)cc4s3)cc2)CC1	18	0	28	25*	25*	4
Cc1cc(NC(=O)C(C)Sc2nc(-c3cccs3)nc3ccccc23)no1 (stereo not drawn)	-9	-1	-1	43*	102*	-4
CNC(=S)/N=C/NOCc1ccc(Cl)cc1Cl	9	0	-11	36*	45*	35*

Source: PubChem
